Reference: PubChem BioAssay (EPA / NIEHS)
Records with an inconclusive call do not appear. Active and inactive are the calls of the source. The calls were made as follows: active = hit-call score of the fitted dose curve at least 0.9, where 1 is the maximum; inconclusive = response in the unintended direction; inactive = score below 0.9.

Experiment: ATG_M_06_TRANS: Attagene TRANS-FACTORIAL HepG2 Assay for M06 Transcription Factor (Internal Marker) (AID 2282983)
Details: HepG2 Attagene TRANS M06 internal marker reporter
Description: ATG_TRANS is a cell-based, multiplexed-readout assay that uses HepG2, a human liver cell line, with measurements taken at 24 hours after chemical dosing in a 24-well plate.ATG_M_06_TRANS is one of 30 assay component(s) measured or calculated from the ATG_TRANS assay. It is designed to make measurements of mRNA induction, a form of inducible reporter, as detected with fluorescence intensity signals by Reverse transcription polymerase chain reaction (RT-PCR) and Capillary electrophoresis technology.Data from the assay component ATG_M_06_TRANS was analyzed into 1 assay endpoint. This assay endpoint, ATG_M_06_TRANS, was analyzed in the positive analysis fitting direction relative to DMSO as the negative control and baseline of activity. Using a type of inducible reporter, measures of mRNA for gain-of-signal activity can be used to understand the background control at the transcription factor-level as they relate to the gene . Furthermore, this assay endpoint can be referred to as a secondary readout, because this assay has produced multiple assay endpoints where this one serves a background control function. To generalize the intended target to other relatable targets, this assay endpoint is annotated to the background measurement intended target family, where the subfamily is internal marker.
Human liver HepG2 cells are transiently transfected with multiple reporter transcription units (MRTUs) in 6-well plates using FuGene 6 reagent (Roche; 3 ml FuGene/1 mg DNA). The MRTU constructs are regulated by a cis-regulating element (promoter). […] A major difference between the CIS and TRANS system is that in CIS activities of endogenous TFs are measured, whereas the TRANS assay evaluates changes in activities of exogenous, chimeric NR-Gal4 proteins. […] At the end of 24 hour incubation, total RNA was isolated using TriZol reagent (Invitrogen). The isolated RNA is then reverse-transcribed using oligo(dT) primer and Mo-MLV reverse transcriptase (Invitrogen) with DNAse I (Ambion) treatment for 30 min. The one-tenth of the produced cDNA was amplified by PCR using Taq DNA polymerase (Invitrogen) and two reporter sequence-specific primers. The PCR products were fluorescently labeled by primer extension with 6-arboxyfluorescein (6-FAM) 5'-labeled reporter sequence-specific primer (2 min at 95 C, 20 s at 68 C and 10 min at 72 C) and these products were digested with 5U of HpaI (New England Biolabs) for 2h at 37 C. The fragments were purified using Qiaquick PCR columns (Qiagen), analyzed on an ABI 3130xL genetic analyzer (Applied Biosystems) with peak positions identified by using a set of X-rhodamine (ROX)-labeled MapMarker1000 molecular weight standards (BioVentures). The raw capillary electrophoresis data was processed using Attagraph software (Attagene).
In the case of OC(O)(C(F)C(O)(O)C(F)(F)F)C(F)(F)F, the outcome is reported as “inactive”.
In the case of C=CCc1cc(S(=O)(=O)c2ccc(O)c(CC=C)c2)ccc1O, the outcome is reported as “inactive”.
In the case of CCc1cccc(CC)c1N, the outcome is reported as “inactive”.
For NC(=O)N1c2ccccc2C=Cc2ccccc21, the outcome was “inactive”.
In the case of Cc1nccn1-c1ccc(Sc2cccc(C3(C(N)=O)CCOCC3)c2)cc1, the outcome is reported as “inactive”.
In the case of CCn1nc(C)c2c1C(=O)NCC(c1ccc(O)cc1)=N2, the outcome is reported as “inactive”.
With OC[C@H]1O[C@@H]2O[C@H]3[C@H](O)[C@@H](O)[C@@H](O[C@H]4[C@H](O)[C@@H](O)[C@@H](O[C@H]5[C@H](O)[C@@H](O)[C@@H](O[C@H]6[C@H](O)[C@@H](O)[C@@H](O[C@H]7[C@H](O)[C@@H](O)[C@@H](O[C@H]1[C@H](O)[C@H]2O)O[C@@H]7CO)O[C@@H]6CO)O[C@@H]5CO)O[C@@H]4CO)O[C@@H]3CO the outcome was “inactive”.
For C[C@]12C=CC(=O)C=C1CC[C@H]1[C@@H]3C[C@@H](O)[C@](O)(C(=O)CO)[C@@]3(C)C[C@H](O)[C@@]12F, the outcome was “inactive”.
In the case of CCCCCOC(C)=O, the outcome is reported as “inactive”.
With CCCCCCCCN(C)C the outcome was “inactive”.
In the case of CCCCCCOC(=O)CC(CC(=O)OCCCCCC)(OC(=O)CCC)C(=O)OCCCCCC, the outcome is reported as “inactive”.
In the case of C[Si](C)(C)C(F)(F)C(F)(F)C(F)(F)F, the outcome is reported as “inactive”.
In the case of NNC(=O)c1ccncc1, the outcome is reported as “inactive”.
In the case of O=C(O)CO, the outcome is reported as “inactive”.
For CCCCC(CC)C(=O)OCCOCCOCCOC(=O)C(CC)CCCC (stereo not given), the outcome was “inactive”.
In the case of O=C(NO)C1(NS(=O)(=O)c2ccc(Oc3ccc(F)cc3)cc2)CCOCC1, the outcome is reported as “inactive”.
In the case of CCCCN1C(=O)[C@@H]([C@H](O)C2CCCCC2)NC(=O)C12CCN(Cc1ccc(Oc3ccc(C(=O)O)cc3)cc1)CC2, the outcome is reported as “inactive”.
With OCCNCCO the outcome was “inactive”.
In the case of FC(F)(F)COC(OCC(F)(F)F)OCC(F)(F)F, the outcome is reported as “inactive”.
In the case of CCCC(CCC)C(=O)O, the outcome is reported as “inactive”.
With COc1cc2c(c(OC)c1OC)-c1ccc(OC)c(=O)cc1[C@@H](NC(C)=O)CC2 the outcome was “inactive”.
In the case of C[C@@H](Oc1ccc(CNC(=O)c2cccnc2Oc2ccc3c(c2)OCO3)c(F)c1)C(=O)O, the outcome is reported as “inactive”.
With CC[C@H](C)C(=O)O[C@H]1C[C@H](O)C=C2C=C[C@H](C)[C@H](CC[C@@H](O)C[C@@H](O)CC(=O)O)[C@H]21 the outcome was “inactive”.
In the case of O=S(=O)(O)CCC(F)(F)C(F)(F)C(F)(F)C(F)(F)C(F)(F)C(F)(F)F, the outcome is reported as “inactive”.
For COS(C)(=O)=O, the outcome was “inactive”.
In the case of O=c1[nH]cnc2c1ncn2[C@H]1CC[C@@H](CO)O1, the outcome is reported as “inactive”.
For OCCC(F)(F)C(F)(F)C(F)(F)C(F)(F)F, the outcome was “inactive”.
With Cc1ccc(S(=O)(=O)NC(=O)NN2CCCCCC2)cc1 the outcome was “inactive”.
For CCOc1ccc2[nH]cc(C(=O)NCc3ccccc3)c(=O)c2n1, the outcome was “inactive”.
With NC(=O)NN=Cc1ccc([N+](=O)[O-])o1 the outcome was “inactive”.
With CCCc1ccccc1 the outcome was “inactive”.
In the case of c1ccc2ncccc2c1, the outcome is reported as “inactive”.
For c1ccc2c(c1)-c1cccc3c1c-2cc1ccccc13, the outcome was “inactive”.
In the case of OC[C@H]1O[C@@](CO)(O[C@H]2O[C@H](CO)[C@@H](O)[C@H](O)[C@H]2O)[C@@H](O)[C@@H]1O, the outcome is reported as “inactive”.
With FC(F)(F)C(F)(F)C(F)(F)C(F)(F)C(F)(F)C(F)(F)I the outcome was “inactive”.
For O=C(N[C@H](CO)[C@H](O)c1ccc([N+](=O)[O-])cc1)C(Cl)Cl, the outcome was “inactive”.
With CCCOc1ccc(S(=O)(=O)N2CCN(CC)CC2)cc1-c1nc2c(CC)n(Cc3ccccn3)nc2c(=O)[nH]1 the outcome was “inactive”.
In the case of CCCCOC(=O)c1ccccc1, the outcome is reported as “inactive”.
For COCc1nnc(-c2ccc[n+]([O-])c2)n1-c1c(Cl)c(Cl)cc2[nH]c(=O)c(=O)[nH]c12, the outcome was “inactive”.
In the case of O=C(Cl)C(F)(F)C(F)(F)C(F)(F)C(=O)Cl, the outcome is reported as “inactive”.
